In all, about 220,000 compounds went through this assay and about 2,000 (0.91%) were called active. Roughly 2% stayed inconclusive and do not appear here. Cut-off read from the data, not from the text of the source: inconclusive = inhibition above about 80% without an active follow-up result; inactive = below that; test concentration not stated here. A selection follows. Results with a measured potency or affinity are listed apart.

This experiment can be described thus: M. tuberculosis H37Rv growth inhibitors, H37Rv strain (AID 1626).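 Note: bacteria incubated seven days before Alamar blue readout; 0% = bacteria only wells and 100% = bacteria with antibiotic wells.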 The settings on record: active compounds read high, concentration not given here.
By inhibition is commonly meant the change of the read-out against control, counted positive when it falls. Consider `CC(C)(C)c1cc(NC(=O)COc2ccc(Br)cc2)n(-c2ccccc2)n1`, for which the inhibition was -8.73% (inactive). Turning to `COCCCNC(=O)c1ccc(-n2nc(C(F)(F)F)cc2-c2cccs2)cc1`, the inhibition is 2.29% (inactive). In the case of `CC1=CC(c2ccc(Cl)cc2)n2nc(NS(=O)(=O)c3ccc(C)cc3)nc2N1` (configuration not stated) it was -12.5% (inactive); in that of `CC1(C)CC(NC(=S)NC2CC2)CC(C)(C)N1`, -4.39% (inactive); in that of `Cc1ccc(Oc2ccc(NC(=O)CCC(=O)OCC(=O)c3cccs3)cc2)cc1C`, -2.17% (inactive).

`O=C(CCCC(=O)OCC(=O)c1cccs1)Nc1ccc(F)cc1`: the inhibition is -9.65% (inactive). On to `O=C(c1cccnc1)N1CCC(Oc2ccc(C(=O)N3CCCCO3)cc2)CC1`, for which the inhibition was 4.71% (inactive).

On to `COCCN(C(=S)Nc1ccc(C)cc1)C(C)c1cccnc1` (configuration not stated), for which the inhibition is -5.81% (inactive).

Turning to `CCCCCCn1c(CN2CCN(C(=O)OCC)CC2)nc2c1c(=O)n(C)c(=O)n2C`, the inhibition was 6.21% (inactive).

`COc1ccc(OC(=O)c2cccnc2)cc1`: the inhibition was 0.67% (inactive). With `CCCCOc1ccc(OC(=O)c2cccnc2)cc1`, the inhibition was 6.86% (inactive). In the case of `CCOc1ccc(OC(=O)c2cccnc2)cc1` it was 1.09% (inactive); in that of `CCCCCCOC(=O)c1ccc(OC(=O)c2cccnc2)cc1`, 74.1% (inactive). `O=C(Oc1ccc(Br)cc1)c1cncc(Br)c1`: the inhibition is -0.78% (inactive). For the compound `CCCCCCCOC(=O)c1ccc(OC(=O)c2cccnc2)cc1`, the inhibition was 8.62% (inactive). As for `O=C(Oc1cccc(Br)c1)c1cccnc1`, the inhibition was 13.2% (inactive). As for `O=C(Oc1ccc([N+](=O)[O-])cc1)c1cncc(Br)c1`, the inhibition is 10.3% (inactive).

As for `Cc1cccc(NC(=O)c2sc(Cl)nc2-c2ccccc2)c1`, the inhibition was 8.83% (inactive). `COc1cccc(CC2(CO)CCCN(Cc3ccc4c(c3)OCCO4)C2)c1` (configuration not stated): the inhibition was 4.07% (inactive).

As for `Cc1nc2cc(Cl)c([N+](=O)[O-])cc2s1`, the inhibition was 7.87% (inactive). As for `CC(C)Oc1ccc(CCc2nnc(SC(C)C(=O)O)n2-c2ccccc2)cc1` (configuration not stated), the inhibition is 2.62% (inactive). In the case of `CCc1ccccc1N1C[C@@]23C=C[C@@H](O2)C(C(=O)OCC(C)C)[C@H]3C1=O` (some centres not stated) it was -0.48% (inactive); in that of `CCCCn1nc2cc(C(=O)N(CC)c3ccc(OC)cc3)ccc2c1OCC`, 0.26% (inactive). Turning to `CN(C)c1ccc(C(=S)N2CCN(c3ccc([N+](=O)[O-])cc3)CC2)cc1`, the inhibition is 9.45% (inactive).

In the case of `COc1cc(NS(=O)(=O)c2ccc(N)cc2)nc(OC)n1`, the inhibition is 14.8% (inactive).

Regarding `COc1cc(NS(=O)(=O)c2ccc(NC(C)=O)cc2)ncn1`, the inhibition is 6.36% (inactive). The result for `O=C(CCC(=O)OCCCC(F)(F)C(F)(F)F)NC1CCCCC1` reads -2.21% (inactive).

The record behind these values is PubChem BioAssay AID1626 (SRMLSC, 2009).
